HSF-1 act: HSF-1 activators, primary screen, NIH3T3-HGL cells, MG132 stress, luminescence, single point; NIH3T3-HGL HSF-1 luciferase reporter, 8 h; 100% = twice DMSO control signal; activation, % at 9 µM; 1.7% of 300,000 active; AID 504408, 2011;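 active = mean replicate activation of at least 50% with a set share of replicates each reaching 50%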;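 also: 0% = median of the neutral control wells and 100% = twice that signal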
TNF death inh: inhibitors of TNF-alpha triggered necroptosis, primary screen, cell-based, Jurkat FADD-/-, single concentration | 0.068% of 220,000 active | Jurkat FADD-/- TNF necroptosis rescue, ATP luminescence, 24 h; 0 = TNF only, 100 = no-TNF cells | activation (protection from cell death), % at 10 µM;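 active = activation, meaning protection from cell death, of at least 50% relative to plate controls; inactive = activation below 50%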;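 also: necroptosis triggered by 40 ng/mL TNF-alpha added together with compound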
Hsp70 act: Hsp70 transcriptional activators, primary screen, cell-based, HeLa, Hsp70 promoter luciferase, luminescence, 10 µM; activation, % at 10 µM; HeLa Hsp70 promoter luciferase reporter; scaled: vehicle 0, proteasome-inhibitor control 100%; 0.04% of 200,000 active; AID 1203, 2008;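 active = activation above the mean across all tested compounds plus 3 SD, cutoff set per campaign, cut at about 5.5% in these data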;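 also: 100% = MG132 at 30 µM as the positive control and 0% = DMSO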
zVAD death inh: inhibitors of zVAD-triggered necroptosis, primary screen, L929 cells. L929 zVAD necroptosis rescue, ATP luminescence, 24 h; with zVAD 60 µM. viability rescue, % at 10 µM. 0.38% of 220,000 active. AID 1377, 2008;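 active = activation, scaled between plate controls, above about 75%, limit read from the data; inactive = activation under that limit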;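 also: 0% = zVAD with DMSO and 100% = DMSO alone without zVAD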
Starred values were filed as active, the others as inactive; / = not tested or not shown. Hits are enriched below; roughly 1.9% of the tested compounds scored in any of these assays.

SMILES	HSF-1 act	TNF death inh	Hsp70 act	zVAD death inh
O=C(N/N=C/c1ccc2c(c1)OCO2)c1ccccn1	22.7	-8.5	-0.4	0.2
Cc1csc2c(N3CCN(C(=O)c4ccc(C(C)(C)C)cc4)CC3)ncnc12	2.4	-8.1	/	-0.9
N#Cc1ccc(Cl)cc1NC(=O)CNCc1cccs1	64.8*	/	/	/
CC(C)[C@H](NC(N)=O)C(=O)NNC(=O)COc1cccc(C(F)(F)F)c1	141.7*	0.3	/	0.6
Cc1ccsc1C(=O)N/N=C/c1ccc2c(c1)OCO2	51.9*	-4.3	-0.1	0.6
O=C(c1ccc(COc2ccc(Cl)cc2)cc1)N1CCCCC1	53.8*	1.1	-0.1	17.5
CCc1ccc2oc(-c3ccc(OC)cc3)cc(=Nc3cccc(C(=O)O)c3)c2c1	0.5	-0.5	-0.4	9.9
Cc1ccc(N=Nc2c(N)nn3c(C)cc(C)nc23)cc1	-1.3	0.8	-0.1	0.5
O=c1c2cc(N3CCOCC3)ccc2[nH]c(=S)n1Cc1ccccn1	66.9*	0.9	-0.2	0.0
CC1Cc2ccccc2N1C(=O)CSc1ncc(-c2ccc(F)cc2)n1C (centres undefined)	66.9*	1.2	-0.2	1.4
CN(CC(=O)OCC(=O)NCc1ccccc1)S(=O)(=O)c1ccc(Cl)cc1	-14.0	1.3	-0.4	0.9
Clc1ccccc1-c1nnc(-c2ccc3c(c2)OCO3)o1	95.1*	-0.1	-0.3	1.7
O=C(COC(=O)c1nn(-c2ccccc2C(F)(F)F)cc1O)c1ccc(OC(F)F)cc1	-5.3	/	/	/
S=c1[nH]c(-c2ccc(Br)cc2)cn1CCc1ccccc1	62.0*	-1.0	-0.5	4.5
O=C(Nc1ccccc1Cl)c1ccccc1Cl	6.0	-0.6	0.1	0.0
Cn1ccnc1SCC(=O)N1CCc2ccccc21	14.7	/	/	/
CCCCCn1cnc2sc(CC)cc2c1=O	47.4	24.8	-0.1	1.9
Cc1nc(-c2ccc(NC(=O)C3CCCCC3)cc2)cs1	56.8*	5.9	0.1	1.1
CN(C)c1ccc(N=Cc2nc(-c3ccccc3)oc2OC(=O)c2cccc(Cl)c2)cc1	9.1	-1.4	0.0	1.1
COC(=O)C1C(=O)OC(C)(C)C1C(C)C(=O)c1ccc(C)cc1C (centres undefined)	9.2	-0.7	0.1	0.2
Cc1ccc2[nH]c3c(N4CCc5ccccc5C4)ncnc3c2c1	92.0*	-20.1	-0.2	0.5
COc1cc2c(cc1OC)CN(Cc1cc(=O)oc3cc(C)c(C)cc13)CC2	33.3	2.8	-0.4	1.2
CC(C)(C)c1ccc(/C=C/C(=O)Nc2ccncc2)cc1	56.0*	1.8	-0.2	1.0
CC(=O)CSc1nc2c(c(=O)[nH]c(=O)n2C)n1Cc1cccc(Br)c1	58.3*	/	/	/
CN(c1ccccc1)c1ccc(/C=N/N2CCOCC2)cc1	60.9*	1.2	0.2	2.0
SMILES	HSF-1 act	TNF death inh	Hsp70 act	zVAD death inh
CCOC(=O)C1=C(C)NC(=O)NC1c1ccc2c(c1)OCO2 (centres undefined)	3.9	-0.9	-0.2	1.2
O=C(O)COn1c(-c2ccccc2)nc2ccc([N+](=O)[O-])cc21	82.1*	-1.1	0.2	0.0
Cc1nc([N+](=O)[O-])c(Br)n1CC(=O)c1cccc([N+](=O)[O-])c1	101.9*	-14.3	-0.1	-0.5
O=C(NCCc1ccccc1)c1noc2c1CCc1ccccc1-2	52.0*	1.3	0.2	-0.7
Cc1cc(C)nc(NC(=S)NC(=O)c2ccccc2)n1	4.7	/	/	/
O=C(COc1ccccc1)Nc1ccc(Cl)cn1	43.5	22.1	-0.2	0.0
COc1cc(N=Nc2ccccc2C(=O)O)ccc1O	12.5	-5.0	/	-0.5
COc1ccc(-c2csc(-n3cccn3)n2)cc1	61.3*	/	/	/
COC(=O)c1cccc(N(C(=O)c2cnccn2)C(C(=O)NC2CCCCC2)c2cn(C)nc2C)c1 (centres undefined)	26.6	-3.0	-0.1	-0.6
CCC1(C)N=C(N)Nc2nc3cc(C)c(C)cc3n21 (centres undefined)	70.7*	-2.2	/	-0.5
CC(Oc1ccc(-n2cnnn2)cc1)C(=O)O (centres undefined)	-1.4	-0.1	-0.1	1.3
O=[N+]([O-])c1ccc(/C=C2\CCC(C3=CCCC3)=C2N2CCOCC2)cc1	60.8*	2.4	-0.4	0.2
CCc1ccc(S(=O)(=O)Nc2ccc(O)c3ccccc23)cc1	78.3*	/	/	/
CN1CCN(c2ccc(NC(=O)CSc3nnnn3-c3ccccc3Cl)cc2)CC1	9.2	/	/	/
CS(=O)(=O)Oc1ccc2c(c1)O/C(=C\C=C\c1ccccc1)C2=O	108.6*	-11.8	/	-1.1
O=C(Oc1cccc2cccnc12)c1ccc(Br)o1	65.8*	-1.0	-0.1	-0.7
COc1ccccc1-c1nc(-c2ccc(Br)cc2)no1	55.4*	3.1	0.1	0.0
COc1ccc(C(=O)NNC(=O)Cc2ccc(Cl)cc2)cc1	7.5	-0.3	0.1	6.8
COc1cc2c(cc1OC)CN(Cc1cc(=O)oc3c(C)c(C)ccc13)CC2	58.0*	1.1	-0.3	-0.7
CCOC(=O)c1c(C)[nH]c(C)c1C(=O)CSc1nnc(-c2ccc(OC(F)F)cc2)o1	-8.4	-0.9	0.1	0.1
Cc1ccc(/C=C2\SC(=S)N(CCC(=O)NNS(=O)(=O)c3ccc(C)cc3)C2=O)cc1	64.1*	1.3	-0.2	0.9
O=[N+]([O-])c1ccc(O)c(/C=N/n2c(-c3ccccc3)n[nH]c2=S)c1	22.2	/	/	/
O=C(O)Cc1sc(NC2CCCCC2)nc1-c1ccc(Cl)cc1	48.4	/	/	/
COc1cccc(NC(=O)CSc2nc(N)cc(N)n2)c1	65.7*	-0.8	-0.3	-0.1
CCc1cc2c(=O)[nH]c(-c3ccccn3)nc2s1	215.1*	-20.5	-0.2	53.3
SMILES	HSF-1 act	TNF death inh	Hsp70 act	zVAD death inh
COn1c(-c2ccc(Cl)cc2)nc2ccc(Cl)cc21	110.8*	-6.0	-0.4	0.3
COc1cccc(C(=O)Nc2ccc3c(C)cc(=O)oc3c2)c1	107.8*	/	/	/
COC(=O)C1=C(C)N(CCc2cc(OC)c(OC)c(OC)c2)C(=O)N[C@H]1c1ccccc1	-1.4	/	/	/
O=C(/C=C/c1ccc(O)c(O)c1)c1ccccc1O	92.3*	-20.5	/	9.8
COc1ccccc1NC(=O)c1csc2c1CCCC2	-0.8	-4.3	-0.5	0.9
CCN(CC)c1ccc(C(=O)Nc2cccc(F)c2)cc1	60.8*	-7.2	0.5	10.9
O=C(OCc1cncs1)c1ccccc1	-4.7	-0.6	0.1	0.2
C=CCN(C(=O)CNC(=O)c1ccco1)C(C(=O)NC1CCCC1)c1ccc(OC)cc1 (centres undefined)	-4.6	/	/	/
O=C(/C=C/c1ccc([N+](=O)[O-])cc1)N1CCN(Cc2ccccc2)CC1	-2.2	/	/	/
Cc1nc(NC(=O)/C=C/c2ccccc2)n[nH]1	-40.7	-1.8	0.2	0.2
CCCCCN1CC(=O)N2[C@@H](Cc3c([nH]c4ccccc34)C2(C)C)C1=O	6.6	/	/	/

Compound activity deposited in PubChem BioAssay by several laboratories.
